These results are taken from PubChem BioAssay (NCI).

About 83,000 compounds went through this panel and 20% of them were active in at least one assay; those are over-represented in the sample as a whole.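 Plates (96-well) were seeded with cells, treated with compound at one concentration, and incubated for 48 hours before percent growth was determined.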 A number with no mark means an inactive call. The source made the active and inactive calls. Rule for the calls: active = growth percent below 10; inactive = the rest.

Holding throughout (test): NCI-60 one-dose screen, 48 h (100 = growth as untreated, 0 = no growth, -100 = all killed)
One experiment relates to NCI-H522 lung. The conditions noted are these: 10 µM unless noted.
For a further experiment, the system named is COLO 205 colon. To be noted: 10 µM.
In a further experiment the test system is MALME-3M melanoma. To be noted: 10 µM unless noted.
The next experiment relates to M14 melanoma. To be noted: 10 µM unless noted.
For the next experiment, the system named is U251 CNS. To be noted: 10 µM unless noted.
Another experiment concerns LOX IMVI melanoma. The conditions noted are these: 10 µM unless noted.
The subject of a further experiment is EKVX NSCLC. The conditions noted are these: 10 µM unless noted.
For another experiment, the system named is TK-10 renal. To be noted: 10 µM unless noted.
The subject of another experiment is CAKI-1 renal. The conditions noted are these: 10 µM unless noted.
For a further experiment, the system named is CCRF-CEM leukemia. The conditions noted are these: 10 µM unless noted.
The subject of a further experiment is MOLT-4 leukemia. To be noted: 10 µM.
A further experiment relates to SR leukemia. The conditions noted are these: 10 µM.
Another experiment has as its system RPMI-8226 leukemia. The conditions noted are these: 10 µM unless noted.
The next experiment deals with SK-OV-3 ovarian. The conditions noted are these: 10 µM unless noted.
In the next experiment the test system is HCT-116 colon. To be noted: 10 µM unless noted.
In a further experiment the test system is RXF 393 renal. To be noted: 10 µM unless noted.
A further experiment concerns SW-620 colon. The conditions noted are these: 10 µM unless noted.
The next experiment has as its system BT-549 breast. To be noted: 10 µM.

With `CCCCCN(CCCCC)CC(O)c1ccc(C)c(Cl)c1` (stereo unspecified), the growth with NCI-H522 lung was 83.5%; in the experiment on COLO 205 colon it was 91.3%; in the experiment with MALME-3M melanoma, 105%; in the experiment on M14 melanoma, 96%; with U251 CNS it was 92.4%; in the experiment with LOX IMVI melanoma, 96.3%. The growth is 95.2% with EKVX NSCLC; 98.5% with TK-10 renal; 98.2% in the experiment on CAKI-1 renal; 99% in the experiment on CCRF-CEM leukemia; 110% with MOLT-4 leukemia; 92.4% in the experiment on SR leukemia. Moreover, the growth is 91.8% in the experiment on RPMI-8226 leukemia, 94.3% in the experiment with SK-OV-3 ovarian and 82.1% in the experiment with HCT-116 colon.
In the case of `c1ccc2nc(OCCN3CC3)ccc2c1`, the growth with NCI-H522 lung was 47.1%; in the experiment with COLO 205 colon, 68.1%; in the experiment on MALME-3M melanoma, 113%; with RXF 393 renal it was 59.1%; in the experiment with M14 melanoma, 86.5%; in the experiment with LOX IMVI melanoma it was 86.3%. The growth with EKVX NSCLC was 80.7%; with TK-10 renal, 108%; with CAKI-1 renal, 90.8%; in the experiment with CCRF-CEM leukemia, 31.7%; with MOLT-4 leukemia, 34%; with SR leukemia, -13.3% (active). Further, the growth with RPMI-8226 leukemia was 9.61% (active); in the experiment with SK-OV-3 ovarian, 96.7%; with SW-620 colon, 64.8%; in the experiment on HCT-116 colon, 25%.
In the case of `CCCCNCCc1ccccn1`, the growth in the experiment on NCI-H522 lung is 86.9%; in the experiment with COLO 205 colon, 117%; in the experiment with MALME-3M melanoma, 101%; with RXF 393 renal it was 113%; with M14 melanoma, 99.6%; in the experiment on LOX IMVI melanoma it was 97.1%. In addition, the growth is 96.8% with TK-10 renal; 97% in the experiment with CAKI-1 renal; 92.4% with CCRF-CEM leukemia; 97.5% in the experiment with MOLT-4 leukemia; 101% with SR leukemia; 90.2% in the experiment on RPMI-8226 leukemia. Further, the growth was 119% with SK-OV-3 ovarian and 98.2% in the experiment with BT-549 breast.
With `COC(C)(C)CCC[C@H](C)C/C=C/C(C)=C/C(=O)OC(C)C`, the growth in the experiment on NCI-H522 lung is 69.1%; in the experiment on COLO 205 colon, 107%; in the experiment with MALME-3M melanoma, 85.9%; in the experiment on RXF 393 renal, 104%; with M14 melanoma, 100%; in the experiment with LOX IMVI melanoma, 92.9%. Further, the growth with EKVX NSCLC is 78.1%; in the experiment on TK-10 renal it was 96.5%; with CAKI-1 renal, 85.4%; in the experiment with CCRF-CEM leukemia, 78%; with MOLT-4 leukemia it was 90%; with RPMI-8226 leukemia, 62.9%. Further, the growth was 92% with SK-OV-3 ovarian, 103% in the experiment with BT-549 breast and 83.6% with HCT-116 colon.
Take `CCCCn1cc(C(=O)/C(C#N)=C/c2cc3ccccc3nc2Cl)c2cc(OC)ccc21`: the growth is 99.6% in the experiment on NCI-H522 lung; 104% with COLO 205 colon; 88.6% in the experiment with MALME-3M melanoma; 83.2% with U251 CNS; 74% with LOX IMVI melanoma; 93.9% in the experiment on EKVX NSCLC. Moreover, the growth in the experiment with TK-10 renal was 101%; in the experiment with CAKI-1 renal, 75%; with CCRF-CEM leukemia it was 33.4%; in the experiment with MOLT-4 leukemia, 67.8%; in the experiment with SR leukemia it was -12% (active); in the experiment on SK-OV-3 ovarian, 94.5%. The values for the growth in the experiment with BT-549 breast, in the experiment on SW-620 colon and with HCT-116 colon were 91.7%, 44.7% and 23.6%, respectively.
With `N#CC1=C(N)Oc2cc3c(cc2C1c1cccs1)OCO3` (stereo unspecified), the growth in the experiment on NCI-H522 lung was -26% (active); with COLO 205 colon, -7.45% (active); with MALME-3M melanoma, 40%; in the experiment with RXF 393 renal it was -5.68% (active); in the experiment with M14 melanoma it was 15.1%; with U251 CNS, 25.4%. Besides, the growth with EKVX NSCLC was 53.7%; in the experiment on TK-10 renal it was 56.1%; in the experiment with CAKI-1 renal, 43.4%; in the experiment on CCRF-CEM leukemia it was 21.4%; with MOLT-4 leukemia, 29.9%; in the experiment on SR leukemia, 16.2%. For the same compound, the growth was 24.9% in the experiment with RPMI-8226 leukemia, 7.21% (active) in the experiment with SK-OV-3 ovarian, 44.6% with BT-549 breast and 21.2% in the experiment with HCT-116 colon.
On to `CCCCN(CCCC)CC(O)c1ccccc1` (stereo unspecified), for which the growth in the experiment with NCI-H522 lung is 112%; in the experiment with COLO 205 colon it was 134%; in the experiment with RXF 393 renal, 116%; in the experiment on M14 melanoma it was 100%; in the experiment with U251 CNS it was 100%; in the experiment with EKVX NSCLC, 96.7%. The growth in the experiment on TK-10 renal was 115%; in the experiment with CAKI-1 renal, 107%; in the experiment on CCRF-CEM leukemia, 99.8%; in the experiment with MOLT-4 leukemia, 97.2%; in the experiment with SR leukemia, 102%; in the experiment on RPMI-8226 leukemia, 113%. In addition, the growth is 111% with SK-OV-3 ovarian, 124% with BT-549 breast, 102% with SW-620 colon and 114% with HCT-116 colon.
Regarding `CC1(C)N=C(N)N=C(N)N1c1ccc(OCCCCOc2ccc(S(=O)(=O)F)cc2)c(Cl)c1`, the growth was 5.92% (active) in the experiment on NCI-H522 lung; 45.9% with MALME-3M melanoma; 27.9% with RXF 393 renal; 19% in the experiment on M14 melanoma; 12% in the experiment on U251 CNS; 14.7% in the experiment on LOX IMVI melanoma. Also, the growth was 44.5% with CAKI-1 renal; 16% in the experiment with CCRF-CEM leukemia; 26.7% with MOLT-4 leukemia; 7.96% (active) in the experiment with RPMI-8226 leukemia; 43.3% with SK-OV-3 ovarian; 28.8% with BT-549 breast. Besides, the growth in the experiment on SW-620 colon was 13%; in the experiment with HCT-116 colon, 11.2%.
